# Data published in PubChem BioAssay AID1159580 (chemical genetic matrix, 2015).
# Screen size: about 5,500 compounds; about 2,000 (36%) were called active. Another 18% or so got no clear call; they are omitted. The list shows a part of the results. A number with no mark means an inactive call. Rule as the data show it: active = normalized growth mostly below about 0.91 (no sharp cut-off); inconclusive = no clear call, values can overlap the other calls; inactive = mostly above about 0.92.
# Experiment: chemical genetic growth profiling, strain panel (AID 1159580);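 also: tested at 20 µM; growth read once vehicle control cultures reached saturation at 30 °C; 1 = growth at the plate median or of vehicle wells; lower values mean less growth of the strain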
# Conditions: S. cerevisiae deletion strains, growth OD
smiles,measurement,setting,value
Oc1c(Cl)cc(Cl)cc1Sc1cc(Cl)cc(Cl)c1O,normalized growth,"locus YJR066W, strain TOR1, hits give low values",0.00096 (active)
same,normalized growth,"locus YJR075W, strain HOC1, hits give low values",0.962
same,normalized growth,"locus YKL009W, strain mrt4, hits give low values",0.956
same,normalized growth,"locus YKL068W, hits give low values",0.978
same,normalized growth,"locus YKL085W, strain MDH1 (second series), hits give low values",0.973
same,normalized growth,"locus YKL085W, strain MDH1, hits give low values",0.973
same,normalized growth,"locus YKL160W, strain elf1, hits give low values",0.0607 (active)
same,normalized growth,"locus YKR001C, strain vps1, hits give low values",1.01
same,normalized growth,"locus YKR026C, strain gcn3, hits give low values",0.0616 (active)
same,normalized growth,"locus YKR091W, strain srl3, hits give low values",0.0572 (active)
same,normalized growth,"locus YLL001W, strain dnm1, hits give low values",0.0641 (active)
same,normalized growth,"locus YLL026W, hits give low values",0.0559 (active)
same,normalized growth,"locus YLL041C, strain sdh2, hits give low values",0.0561 (active)
same,normalized growth,"locus YLR027C, strain aat2, hits give low values",0.0575 (active)
same,normalized growth,"locus YLR039C, strain RIC1, hits give low values",0.945
same,normalized growth,"locus YLR058C, strain SHM2, hits give low values",0.984
same,normalized growth,"locus YLR102C, strain apc9, hits give low values",0.962
same,normalized growth,"locus YLR113W, strain HOG1, hits give low values",0.152 (active)
same,normalized growth,"locus YLR221C, strain rsa3, hits give low values",0.0589 (active)
same,normalized growth,"locus YLR258W, strain gsy2, hits give low values",0.0608 (active)
same,normalized growth,"locus YLR262C, strain YPT6 (second series), hits give low values",0.0722 (active)
same,normalized growth,"locus YLR262C, strain YPT6, hits give low values",1
same,normalized growth,"locus YLR268W, strain sec22, hits give low values",0.976
same,normalized growth,"locus YLR320W, strain mms22, hits give low values",0.0755 (active)
same,normalized growth,"locus YLR330W, strain CHS5, hits give low values",0.995
same,normalized growth,"locus YLR342W, strain FKS1 (second series), hits give low values",1.05
same,normalized growth,"locus YLR342W, strain FKS1, hits give low values",0.0628 (active)
same,normalized growth,"locus YLR357W, strain rsc2, hits give low values",0.119 (active)
same,normalized growth,"locus YLR370C, strain arc18, hits give low values",0.0603 (active)
same,normalized growth,"locus YLR371W, strain rom2, hits give low values",0.994
same,normalized growth,"locus YLR384C, strain iki3, hits give low values",0.0584 (active)
same,normalized growth,"locus YLR418C, strain cdc73, hits give low values",0.979
same,normalized growth,"locus YML016C, strain PPZ1, hits give low values",0.991
same,normalized growth,"locus YML032C, strain rad52, hits give low values",0.986
same,normalized growth,"locus YML120C, strain ndi1, hits give low values",0.0563 (active)
same,normalized growth,"locus YML124C, strain tub3, hits give low values",0.989
same,normalized growth,"locus YMR058W, strain fet3, hits give low values",0.0603 (active)
same,normalized growth,"locus YMR078C, strain ctf18, hits give low values",0.989
same,normalized growth,"locus YMR125W, strain sto1, hits give low values",0.0858 (active)
same,normalized growth,"locus YMR129W, hits give low values",0.0578 (active)
same,normalized growth,"locus YMR205C, strain PFK2, hits give low values",0.0864 (active)
same,normalized growth,"locus YMR223W, strain ubp8, hits give low values",0.991
same,normalized growth,"locus YMR231W, strain pep5, hits give low values",0.0649 (active)
same,normalized growth,"locus YMR307W, strain GAS1, hits give low values",1.17
same,normalized growth,"locus YNL067W, strain RPL9B, hits give low values",0.941
same,normalized growth,"locus YNL071W, strain lat1, hits give low values",0.0603 (active)
same,normalized growth,"locus YNL183C, strain NPR1, hits give low values",-0.00055 (active)
same,normalized growth,"locus YNL209W, strain ssb2, hits give low values",0.0572 (active)
same,normalized growth,"locus YNL233W, strain BNI4, hits give low values",0.966
same,normalized growth,"locus YNL248C, strain rpa49, hits give low values",0.0762 (active)
same,normalized growth,"locus YNL250W, strain rad50, hits give low values",0.98
same,normalized growth,"locus YNL271C, strain bni1, hits give low values",0.996
same,normalized growth,"locus YNL298W, strain CLA4, hits give low values",0.967
same,normalized growth,"locus YNL307C, strain MCK1, hits give low values",0.975
same,normalized growth,"locus YNL322C, strain KRE1 (second series), hits give low values",0.0643 (active)
same,normalized growth,"locus YNR049C, strain mso1, hits give low values",0.0565 (active)
same,normalized growth,"locus YNR052C, strain pop2, hits give low values",0.982
same,normalized growth,"locus YOL006C, strain TOP1, hits give low values",0.921
same,normalized growth,"locus YOL012C, strain htz1",0.709
same,normalized growth,"locus YOL147C, strain pex11, hits give low values",0.975
same,normalized growth,"locus YOR001W, strain rrp6, hits give low values",0.0689 (active)
same,normalized growth,"locus YOR061W, strain CKA2, hits give low values",0.994
same,normalized growth,"locus YOR069W, strain VPS5, hits give low values",0.989
same,normalized growth,"locus YOR070C, strain gyp1, hits give low values",0.0566 (active)
same,normalized growth,"locus YOR080W, strain dia2, hits give low values",0.0627 (active)
same,normalized growth,"locus YOR083W, strain WHI5, hits give low values",0.0603 (active)
same,normalized growth,"locus YOR106W, strain vam3, hits give low values",0.0687 (active)
same,normalized growth,"locus YOR136W, strain idh2, hits give low values",0.978
same,normalized growth,"locus YOR144C, strain elg1, hits give low values",0.993
same,normalized growth,"locus YOR184W, strain ser1, hits give low values",0.979
same,normalized growth,"locus YOR231W, strain MKK1, hits give low values",0.118 (active)
same,normalized growth,"locus YOR265W, strain rbl2, hits give low values",0.0558 (active)
same,normalized growth,"locus YOR270C, strain vph1, hits give low values",0.113 (active)
same,normalized growth,"locus YOR290C, strain snf2, hits give low values",0.0666 (active)
same,normalized growth,"locus YOR316C, strain cot1, hits give low values",0.97
same,normalized growth,"locus YPL051W, strain arl3, hits give low values",0.0608 (active)
same,normalized growth,"locus YPL055C, strain LGE1, hits give low values",0.973
same,normalized growth,"locus YPL078C, strain atp4, hits give low values",0.0682 (active)
same,normalized growth,"locus YPL106C, strain sse1, hits give low values",0.111 (active)
same,normalized growth,"locus YPL240C, strain hsp82, hits give low values",0.0577 (active)
same,normalized growth,"locus YPL241C, strain CIN2, hits give low values",0.984
same,normalized growth,"locus YPL256C, strain CLN2, hits give low values",0.147 (active)
same,normalized growth,"locus YPR119W, strain clb2, hits give low values",0.985
same,normalized growth,"locus YPR141C, strain kar3, hits give low values",0.979
same,normalized growth,"locus YPR163C, strain tif3, hits give low values",0.983
same,normalized growth,"locus YPR167C, strain met16, hits give low values",0.986
same,normalized growth,"strain wtn01, hits give low values",0.995
